PubChem BioAssay (Tox21)
Values joined by “and” are separate entries in the source; they are usually repeats but may differ in a detail not shown here. Equal values may be shown once. Inconclusive results are not listed. Entries that show only a call come without a potency. A number with no mark means an inactive call. Active and inactive are the calls of the source. Calls come from the whole dose curve; as a rule, active = well fitted curve in the direction sought with a large enough effect in the repeat runs; inconclusive = weak or mixed curves; inactive = no such curve, though single readings can be large; an effect the other way counts as inactive or inconclusive.

Experiments:
[1] = qHTS RealTime-Glo MT Cell Viability Assay in HEK293 cells - 16 hour (AID 1224872); note: nearly all actives have a fitted effect of over 50% in size; note: potency is the fitted concentration of half-maximal effect
Outline: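 Reads taken at 0, 8, 16, 24, 32 and 40 h from the same wells. HEK293 cells (600/well) carried RealTime-Glo reagents from seeding, with compound added after a 5 h settle at 37 C.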

[2] = qHTS RealTime-Glo MT Cell Viability Assay in HepG2 cells - 8 hour (AID 1224873); note: nearly all actives have a fitted effect of over 55% in size; note: potency is the fitted concentration of half-maximal effect
Outline: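 HepG2 cells mixed with RealTime-Glo MT reagents (NanoLuc plus cell-permeant prosubstrate) were seeded at 600 cells/well, incubated 5 h at 37 C/5% CO2, then pinned with compounds in DMSO; nonlytic luminescence tracked viability during 40 h treatment.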

[3] = qHTS RealTime-Glo MT Cell Viability Assay in HEK293 cells - 40 hour (AID 1224874); details: RealTime-Glo luminescence; max response: active compounds read low; note: nearly all actives have a fitted effect of over 50% in size; note: potency is the fitted concentration of half-maximal effect
Outline: (§1)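 Real-time viability in HEK293: signal arises when living cells convert a prosubstrate for NanoLuc in the medium, so luminescence tracks viable cell number. Compound (23 nL, DMSO) added 5 h post-seeding; kinetic reads at 0–40 h, 37 C.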

[4] = A CellTox Green Cytotoxicity Assay to monitor cytotoxicity in HEK293 cells - 24 hour (AID 1224875); note: nearly all actives have a fitted effect of over 45% in size; note: potency is the fitted concentration of half-maximal effect
Outline: (§2)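 Cells (HEK293, 600/well) and dye reagent are dispensed together. After 5 h at 37 C, 23 nL compound is pinned in. Plates stay at 37 C for 40 h with fluorescence read at 0h, 8h, 16h, 24h, 32h and 40h.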

[5] = qHTS RealTime-Glo MT Cell Viability Assay in HEK293 cells - 0 hour (AID 1224880); note: top concentration of the series differs between compounds; nearly all actives have a fitted effect of over 45% in size
Outline: as §1

[6] = A CellTox Green Cytotoxicity Assay to monitor cytotoxicity in HEK293 cells - 32 hour (AID 1224881); note: nearly all actives have a fitted effect of over 40% in size; note: potency is the fitted concentration of half-maximal effect
Outline: as §2

[7] = qHTS RealTime-Glo MT Cell Viability Assay in HepG2 cells - 32 hour (AID 1224877); note: nearly all actives have a fitted effect of over 55% in size; note: potency is the fitted concentration of half-maximal effect
Outline: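 HepG2 suspension premixed with RealTime-Glo reagents is plated at 600 cells per well and left 5 h at 37 C/5% CO2. Compounds in DMSO then go in, and bioluminescence reflecting viable cell number is recorded over 40 h.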

[8] = A CellTox Green Cytotoxicity Assay to monitor cytotoxicity in HepG2 cells - 24 hour (AID 1224878); note: nearly all actives have a fitted effect of over 45% in size; note: potency is the fitted concentration of half-maximal effect
Outline: (§3)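 Cells and non-lytic dye reagent are dispensed together (600 HepG2 cells/well) and incubated 5 h before DMSO compound transfer. Kinetic fluorescence is then recorded in the same wells during 40 h at 37 C.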

[9] = A CellTox Green Cytotoxicity Assay to monitor cytotoxicity in HepG2 cells - 40 hour (AID 1224879); note: nearly all actives have a fitted effect of over 40% in size; note: potency is the fitted concentration of half-maximal effect
Outline: as §3

[10] = A CellTox Green Cytotoxicity Assay to monitor cytotoxicity in HepG2 cells - 16 hour (AID 1224876); note: nearly all actives have a fitted effect of over 45% in size; note: potency is the fitted concentration of half-maximal effect
Outline: as §3

Row | Compound | Potency [1] | Potency [2] | max response [3] [%] | Potency [4] | Potency [5] | Potency [6] | Potency [7] | Potency [8] | Potency [9] | Potency [3] | Potency [10]
1 | CCOC(=O)[C@@](C)(N)Cc1ccc(O)c(O)c1 | inactive | inactive | 0.793 | inactive | inactive | inactive |  |  |  |  | 
2 | CCCC(=O)OCC(COC(=O)CCC)OC(=O)CCC | inactive | inactive |  | inactive | inactive | inactive | inactive | inactive | inactive |  | 
3 | Oc1ccc(-c2ccccc2)c(Cl)c1 | 24.5 µM (active) | inactive |  |  | inactive |  | inactive | 49 µM (active) | 49 µM (active) | 21.9 µM (active) | 49 µM (active)
4 | CC(C)(C)C1=CC(=O)C=C(C(C)(C)C)C1=O | inactive | inactive | 11.2 |  | inactive |  | inactive | inactive | inactive |  | inactive
5 | S=P(N1CC1)(N1CC1)N1CC1 | inactive | inactive |  | inactive | inactive | inactive | inactive | inactive | inactive |  | inactive
6 | C[C@@]12C(=O)OC(=O)[C@]1(C)C1CCC2O1 | 5.35 µM (active) |  |  | inactive | inactive | inactive | 1.51 µM (active) | 19 µM (active) | 10.7 µM (active) | 6.01 µM (active) | 23.9 µM (active)
7 | C=CC(=O)OCCC#N | inactive | inactive |  | inactive | inactive | inactive | inactive | inactive | inactive |  | 
8 | CC1(C)C(=O)N(CO)C(=O)N1CO | inactive | inactive | 2.01 |  | inactive |  |  | inactive | inactive |  | inactive
9 | COc1cccc(CCc2ccccc2OCC(CN(C)C)OC(=O)CCC(=O)O)c1 (stereo unspecified) | inactive | inactive |  | inactive | inactive | inactive | inactive |  | 26.8 µM (active) |  | 
10 | Cc1ccc2ccc3cccc4ccc1c2c34 | inactive | inactive |  | inactive | inactive |  | inactive | inactive | inactive |  | inactive
11 | CC(C)(C)CC(C)(C)c1ccccc1O | 39.1 µM (active) | inactive |  | 39.1 µM (active) | inactive | 43.9 µM (active) | inactive | 27.7 µM (active) | 34.9 µM (active) |  | 24.7 µM (active)
12 | C=C[C@](C)(O)CC[C@@H]1[C@@]2(C)CCCC(C)(C)[C@@H]2CC[C@@]1(C)O | 19.5 µM (active) | 49 µM (active) |  |  | inactive | 43.6 µM (active) | 54.9 µM (active) | 49 µM (active) | 49 µM (active) | 21.9 µM (active) | 54.9 µM (active)
13 | CN(C)c1ccc(N=NS(=O)(=O)O)cc1 | 14.5 µM (active) |  | -17.2 | inactive | inactive | inactive | inactive |  | inactive |  | inactive
14 | CCc1ccc(O)c(C(C)(C)C)c1 | inactive |  | -13.3 | 43.6 µM (active) | inactive | 38.9 µM (active) | inactive | 38.9 µM (active) | 38.9 µM (active) |  | 43.6 µM (active)
15 | CCCCCCCCCCOCC(O)CN (stereo unspecified) | 23.9 µM (active) |  |  | 23.9 µM (active) |  | 26.8 µM (active) | 15.1 µM (active) |  | 15.1 µM (active) | 23.9 µM (active) | 19 µM (active)
16 | Cc1cccc(Br)c1 | inactive |  | 0.0661 | inactive | inactive | inactive | inactive | inactive | inactive |  | inactive
17 | O=C[C@H](O)[C@H](O)[C@H](O)CO | inactive |  | 0.822 | inactive | inactive | inactive | inactive | inactive | inactive |  | inactive
18 | COc1cccc(O)c1 | inactive |  | 11.4 | inactive | inactive | inactive | inactive |  | inactive |  | inactive
19 | ClC/C=C\CCl | inactive |  | -46.5 | inactive | inactive |  | inactive |  | inactive |  | inactive
20 | CC(C)c1ccc(O)c(C(C)C)c1 | inactive |  | -12.3 | 21.9 µM (active) | inactive | 21.9 µM (active) | inactive | 27.5 µM (active) | 27.5 µM (active) |  | 43.6 µM (active)
21 | CC1CCCCC1 | inactive |  | 5.61 | inactive | inactive | inactive |  | inactive | inactive |  | inactive
22 | CCOC(=O)N1CCC(=C2c3ccc(Cl)cc3CCc3cccnc32)CC1 | 21.9 µM (active) and 8.49 µM (active) |  |  | inactive | inactive | inactive |  |  | 54.9 µM (active) | 19.5 µM (active) and 16.9 µM (active) | inactive

Row | Compound | Potency [1] | Potency [2] | max response [3] [%] | Potency [4] | Potency [5] | Potency [6] | Potency [7] | Potency [8] | Potency [9] | Potency [3] | Potency [10]
23 | CC(=O)O[C@@H]1C[C@@H]2CC[C@@]1(C)C2(C)C | inactive |  | 0.199 | inactive | inactive | inactive | inactive | inactive | inactive |  | inactive
24 | CCCCCCCC/C=C\CCCCCCCC(=O)NCc1ccc(O)c(OC)c1 | 1.69 µM (active) |  |  | inactive | inactive | inactive | inactive | inactive | inactive | 4.25 µM (active) | inactive
25 | CCN(CC)c1ccc(N)cc1 | 22.5 µM (active) |  |  | inactive | inactive |  |  |  | 50.3 µM (active) | 17.8 µM (active) | inactive
26 | CCOC(=O)CC(C)O (stereo unspecified) | inactive |  | 5.55 | inactive | inactive | inactive | inactive | inactive | inactive |  | inactive
27 | CCCCCCCCCCCCN(CCO)CCO | 48.8 µM (active) |  |  | 54.7 µM (active) |  | 54.7 µM (active) |  | 24.4 µM (active) | 19.4 µM (active) | 38.7 µM (active) | 43.5 µM (active)
28 | CNC(=O)c1cc(Oc2ccc(NC(=O)Nc3ccc(Cl)c(C(F)(F)F)c3)cc2)ccn1 | 3.01 µM (active) |  |  | inactive | inactive | inactive |  | inactive |  | 3.01 µM (active) | inactive
29 | Clc1nc2ccccc2s1 | inactive |  | -10.6 | inactive | inactive | inactive | inactive | inactive | inactive |  | inactive
30 | O=C1OC(=O)c2ccc3c4c(ccc1c24)C(=O)OC3=O | inactive |  | 0.327 | inactive | inactive | inactive | inactive | inactive | inactive |  | inactive
31 | COc1cccc(OC)c1O | inactive |  | 8.86 | inactive | inactive | inactive | inactive | inactive | inactive |  | inactive
32 | O=C1NCCN1CCN1CCC(c2cn(-c3ccc(F)cc3)c3ccc(Cl)cc23)CC1 | 23.9 µM (active) |  |  | 23.9 µM (active) | inactive | 23.9 µM (active) | 26.8 µM (active) |  | 26.8 µM (active) | 12 µM (active) | 26.8 µM (active)
33 | Cc1cc2c(C(C)C)c(O)c(O)c(C=O)c2c(O)c1-c1c(C)cc2c(C(C)C)c(O)c(O)c(C=O)c2c1O | 19 µM (active) |  |  | 19 µM (active) | inactive | 21.3 µM (active) | 21.3 µM (active) |  | 26.8 µM (active) | 8.49 µM (active) | inactive
34 | CCCCOC(=O)C(C)CC (stereo unspecified) | inactive |  | 1.36 | inactive | inactive | inactive | inactive | inactive | inactive |  | inactive
35 | Cc1cc(C)c(C=O)c(C)c1 | inactive |  | 8.02 | inactive |  | inactive |  | inactive | inactive |  | inactive
36 | COc1cc(C(=O)NS(=O)(=O)c2ccccc2C)ccc1Cc1cn(C)c2ccc(NC(=O)OC3CCCC3)cc12 | inactive |  | -0.13 | inactive | inactive | inactive | inactive | inactive | inactive |  | inactive
37 | CCCCCCCCCCCCOC(=O)c1cc(O)c(O)c(O)c1 | 6.89 µM (active) and 5.49 µM (active) |  |  | 54.7 µM (active) and 49 µM (active) | inactive |  | 54.7 µM (active) and 49 µM (active) |  | 48.8 µM (active) and 54.9 µM (active) | 3.45 µM (active) and 3.47 µM (active) | 48.8 µM (active) and 38.9 µM (active)
38 | CCCCCCOc1cc(C)c(O)c(C)c1C | 14 µM (active) |  |  | 44.2 µM (active) | inactive | 44.2 µM (active) |  | 24.8 µM (active) | 24.8 µM (active) | 19.7 µM (active) | 24.8 µM (active)
39 | CN(C)c1ccc(N=Nc2ccccc2C(=O)O)cc1 | inactive |  | 2 | inactive | inactive | inactive |  | inactive |  |  | inactive
40 | Cc1cccc(N(C)C)c1 | inactive |  | 7.91 | inactive | inactive |  |  |  | inactive |  | inactive
41 | CCOCOCC | inactive |  | 5.75 | inactive | inactive | inactive | inactive | inactive | inactive |  | inactive
42 | Nc1ncnc2c1ncn2[C@@H]1O[C@H](COP(=O)(O)O)[C@@H](O)[C@H]1O | inactive |  | 3.96 | inactive | inactive | inactive | inactive | inactive | inactive |  | inactive
43 | CC(C)=CCCC(C)CCOC(=O)C(C)C (stereo unspecified) | inactive |  | 12.8 | inactive | inactive | inactive | inactive | inactive | inactive |  | inactive
44 | CC=O | 4.57 µM (active) |  |  | 57.5 µM (active) | inactive | 51.3 µM (active) | 45.7 µM (active) | 45.7 µM (active) | 25.7 µM (active) | 0.324 µM (active) | 57.5 µM (active)
